For ten compounds, outcome results are on record in PubChem BioAssay (EPA / NIEHS).

The source made the active and inactive calls. How the source made its calls: active means hit-call score of the fitted dose curve at least 0.9, where 1 is the maximum; inactive means score below 0.9.

This assay is described as follows: CCTE_Padilla_ZF_Score.Tail: CCTE's 144 Hour Post-fertilization zebrafish Assay Score for Tail Malformation, Padilla Lab (AID 2284414). As to the method: CCTE_Padilla_ZF_Phenotype_Score is a whole embryo, multiplexed assay using zebrafish ova exposed for 144 hours post fertilization on a 96-well plate.CCTE_Padilla_ZF_Score.Tail is one of one assay component(s) measured or calculated from the CCTE_Padilla_ZF_Phenotype_Score assay. It is designed to make measurements of zebrafish development as detected with brightfield microscopy of developing zebrafish embryos.Data from the assay component CCTE_Padilla_ZF_Score.Tail was analyzed into 1 assay endpoints. This assay endpoint, CCTE_Padilla_ZF_Score.Tail, was analyzed in the positive analysis fitting direction relative to DMSO as the negative control and baseline of activity. Using a type of viability reporter, gain-of-signal activity can be used to understand changes in developmentals as they relate to the whole embryo. To generalize the intended target to other relatable targets, this assay endpoint is annotated to the zebrafish development intended target family, where the subfamily is lower trunk morphogenesis.
Zebrafish husbandry: Wild type adult zebrafish (Danio rerio; undefined outbred stock obtained from Aquatic Research Organisms, Hampton, NH, 03842) were housed in an AAALAC-approved animal facility at 28C with a 14:10 h light: dark cycle (lights on at 08:30 h). Adult fish (2-3 females per male; density = 15-20 adults per tank) were kept in one of several 9-liter (L) flow-through colony tanks (Aquaneering Inc., San Diego, CA). All adults in a colony tank were placed in a 2 L (static) breeding tank (Aquatic Habitats, Apopka, FL) one hour prior to light onset. Typically, adults from two to three colony tanks were mated on the same day. Two hours after light onset the adults were returned to the colony tank. All embryos were gathered from each breeder tank, pooled, and placed in a 28C water bath for 2 h, followed by two washes with 0.06% bleach (v/v) in 10% Hanks' Balanced Salt Solution (13.7 mM NaCl 0.54 mM KCl, 25 uM Na2HPO4, 130 uM CaCl2 100 um MgSO4 and 420 um NaHCO3,), hereafter referred to as Hanks' solution, for 5 min in order to remove any residual bacteria or fungi. Immediately following washing, the embryos were examined, and healthy embryos were separated from dead or unfertilized eggs and moved into fresh Hanks'. Chemical exposures: Zebrafish embryos were exposed in 96-well plates. Between 6- and 8-hours post fertilization (hpf), healthy embryos (with chorions) were transferred, one embryo per well, into 96 well (0.5 mL) microtiter plates (Cell Culture-Treated, Flat-Bottom Microplate 96 well [Corning Costar, Kennebunk, ME; Cat 09-761-145]) filled with 200 uL of Hanks' solution. A random number generator was used to assign the order in which the rows of embryos were plated in 96 well plates each week. After plating, the embryos were dosed with 0.8 uL of the chemical dosing solution then immediately sealed with AlumaSeal II (Excel Scientific Inc, Victorville, CA) to prevent volatilization of the chemicals, and then placed in a leakproof secondary container. These containers were placed in an incubator maintained on a 14:10 h light: dark cycle at 26C for rearing. On 5 dpf, live larvae were gently moved out of the plate with test chemicals and into a new 96 well mesh plate (Millipore Corp., Bedford, MA) with just the Hanks' solution. Once within the mesh well plate, the animals were rinsed with 400 uL of fresh Hanks' three times, and then the plates were covered with a non-adhesive material (Microseal A, BioRad, Hercules, CA), plate lid added, and then plate sides wrapped in Parafilm (PM992, Bermis Company, Neenah, WI), and returned to the incubator. […]
Turning to `C[Si](C)(C)C(F)(F)C(F)(F)C(F)(F)F`, the result was inactive.

In the case of `O=C(Cl)C(F)(F)C(F)(F)C(F)(F)C(=O)Cl`, the compound was called inactive.

As for `FC(F)(F)C(F)(F)C(F)(F)C(F)(F)C(F)(F)C(F)(F)I`, the compound was classed as inactive. As for `FC(F)=C(F)C(F)(F)C(F)(F)C(F)(F)C(F)(F)C(F)(F)C(F)(F)F`, the compound was classed as inactive. Then `FC(F)(F)COC(OCC(F)(F)F)OCC(F)(F)F`, with “inactive”; and `OCCC(F)(F)C(F)(F)C(F)(F)C(F)(F)F`, with “inactive”.

Regarding `OC(O)(C(F)C(O)(O)C(F)(F)F)C(F)(F)F`, the result was inactive. `NCC(F)(F)C(F)(F)C(F)(F)C(F)(F)F`: the call was inactive. Then `FC(F)C(F)(F)COCC1CO1` (stereo not given), with “inactive”. For `O=S(=O)(O)CCC(F)(F)C(F)(F)C(F)(F)C(F)(F)C(F)(F)C(F)(F)F`, the result was inactive.
